{"source": "paper PMC7862700", "about": "“An all-to-all approach to the identification of sequence-specific readers for epigenetic DNA modifications on cytosine”", "assay_in_all_cases": "DAPPL (digital affinity profiling via proximity ligation, sequencing); 10 mM Tris-HCl pH 7.5, 50 mM NaCl, 1 mM DTT, 4% glycerol, room temperature, 30 min; GST-TFs on glutathione beads, 16-mer random dsDNA library, 0.1% formaldehyde crosslink after washing; high values mean tight binding", "conditions_in_all_cases": "protein: recombinant; tags: N-terminal GST; dsDNA, one strand shown", "key": {"FLI1": {"target": "T1, FLI1 (Homo sapiens, UniProt Q01543 1-452)", "T1 sequence": "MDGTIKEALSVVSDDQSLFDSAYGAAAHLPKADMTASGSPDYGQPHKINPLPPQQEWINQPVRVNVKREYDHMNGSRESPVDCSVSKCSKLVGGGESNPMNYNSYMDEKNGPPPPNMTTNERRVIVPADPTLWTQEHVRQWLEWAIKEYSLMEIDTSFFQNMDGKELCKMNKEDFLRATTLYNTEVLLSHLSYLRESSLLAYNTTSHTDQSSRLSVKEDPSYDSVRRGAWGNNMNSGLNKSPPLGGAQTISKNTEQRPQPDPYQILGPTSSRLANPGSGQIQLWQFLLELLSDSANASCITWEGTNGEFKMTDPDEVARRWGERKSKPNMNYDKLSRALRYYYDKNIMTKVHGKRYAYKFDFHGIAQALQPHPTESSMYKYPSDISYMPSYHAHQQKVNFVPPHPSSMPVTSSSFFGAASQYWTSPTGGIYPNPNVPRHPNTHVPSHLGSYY", "summary_of_the_method": "(§1)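 Sequencing on an Illumina NextSeq500 followed washing, crosslinking with 0.1% formaldehyde, proximity ligation (BsaI/T4 ligase, 1 h, 37 °C) and PCR amplification of pools that had been incubated for 30 min at room temperature with 200 nmole of a random double-stranded 16-mer DNA library in Tris/NaCl/DTT/glycerol buffer. Each pool held DNA-barcoded human transcription factors, expressed in yeast as GST fusions and captured on glutathione beads, plus a tag-only sample. Binding signal is a hexamer's read frequency for a factor divided by its frequency in the tag-only sample.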"}, "ELK1": {"target": "T2, ELK1 (Homo sapiens, UniProt P19419 1-428)", "T2 sequence": "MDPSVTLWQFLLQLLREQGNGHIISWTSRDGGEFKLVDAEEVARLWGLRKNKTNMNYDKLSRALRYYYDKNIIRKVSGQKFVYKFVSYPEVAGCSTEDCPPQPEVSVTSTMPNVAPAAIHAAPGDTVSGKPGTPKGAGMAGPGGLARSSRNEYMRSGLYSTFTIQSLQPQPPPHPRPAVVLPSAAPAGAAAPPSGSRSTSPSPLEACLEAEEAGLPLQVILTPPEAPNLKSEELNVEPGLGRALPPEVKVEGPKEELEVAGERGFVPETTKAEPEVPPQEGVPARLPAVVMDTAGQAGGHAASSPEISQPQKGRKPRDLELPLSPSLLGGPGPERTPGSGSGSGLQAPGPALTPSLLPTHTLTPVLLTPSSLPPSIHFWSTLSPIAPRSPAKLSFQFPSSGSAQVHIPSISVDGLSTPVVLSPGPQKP", "summary_of_the_method": "as §1"}, "GABPA": {"target": "T3, GABPA (Homo sapiens, UniProt Q06546 1-454)", "T3 sequence": "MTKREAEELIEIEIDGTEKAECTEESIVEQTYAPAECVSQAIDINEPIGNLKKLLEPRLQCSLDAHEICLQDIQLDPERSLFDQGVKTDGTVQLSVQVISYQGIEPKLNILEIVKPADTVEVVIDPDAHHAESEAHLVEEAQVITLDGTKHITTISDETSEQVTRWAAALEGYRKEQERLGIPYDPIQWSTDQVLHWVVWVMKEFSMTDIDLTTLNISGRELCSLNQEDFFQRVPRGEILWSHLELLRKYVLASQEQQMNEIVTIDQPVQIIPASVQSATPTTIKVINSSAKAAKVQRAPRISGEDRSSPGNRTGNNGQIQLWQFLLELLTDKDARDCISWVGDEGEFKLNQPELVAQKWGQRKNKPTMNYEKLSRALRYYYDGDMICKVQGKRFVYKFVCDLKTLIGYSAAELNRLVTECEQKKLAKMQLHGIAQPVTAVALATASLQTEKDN", "summary_of_the_method": "as §1"}, "ELF1": {"target": "ELF1 (Homo sapiens, UniProt P32519 1-619)", "sequence (P32519 whole entry)": "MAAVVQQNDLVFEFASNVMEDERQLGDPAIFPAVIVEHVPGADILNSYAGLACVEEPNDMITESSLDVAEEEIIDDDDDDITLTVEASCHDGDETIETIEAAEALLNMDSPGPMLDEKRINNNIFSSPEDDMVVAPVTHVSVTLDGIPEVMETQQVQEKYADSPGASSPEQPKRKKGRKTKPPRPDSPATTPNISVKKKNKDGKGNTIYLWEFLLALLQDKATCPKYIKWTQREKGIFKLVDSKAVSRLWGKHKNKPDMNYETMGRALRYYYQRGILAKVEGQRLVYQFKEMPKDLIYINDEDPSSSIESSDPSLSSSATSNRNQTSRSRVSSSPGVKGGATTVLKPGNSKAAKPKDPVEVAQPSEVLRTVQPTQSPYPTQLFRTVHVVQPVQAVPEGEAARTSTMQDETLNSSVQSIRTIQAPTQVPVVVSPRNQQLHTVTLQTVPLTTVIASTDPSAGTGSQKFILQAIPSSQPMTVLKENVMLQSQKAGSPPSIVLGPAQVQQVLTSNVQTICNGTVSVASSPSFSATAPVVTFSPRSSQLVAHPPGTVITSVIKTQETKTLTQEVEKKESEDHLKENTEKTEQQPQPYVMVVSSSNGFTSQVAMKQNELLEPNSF", "summary_of_the_method": "as §1"}, "EHF": {"target": "T4, EHF (Homo sapiens, UniProt Q9NZC4 1-300)", "T4 sequence": "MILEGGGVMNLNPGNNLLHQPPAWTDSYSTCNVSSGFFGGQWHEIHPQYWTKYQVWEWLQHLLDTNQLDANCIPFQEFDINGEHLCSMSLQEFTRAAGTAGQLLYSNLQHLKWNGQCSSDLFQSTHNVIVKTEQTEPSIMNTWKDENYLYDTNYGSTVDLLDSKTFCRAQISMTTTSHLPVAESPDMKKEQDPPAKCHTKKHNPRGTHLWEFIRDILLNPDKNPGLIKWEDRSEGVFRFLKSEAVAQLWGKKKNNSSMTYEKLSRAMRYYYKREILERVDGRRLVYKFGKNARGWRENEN", "summary_of_the_method": "as §1"}, "SPI1": {"target": "SPI1 (Homo sapiens, UniProt P17947 1-270)", "summary_of_the_method": "as §1"}, "SPIB": {"target": "SPIB (Homo sapiens, UniProt Q01892 1-262)", "sequence (Q01892 whole entry)": "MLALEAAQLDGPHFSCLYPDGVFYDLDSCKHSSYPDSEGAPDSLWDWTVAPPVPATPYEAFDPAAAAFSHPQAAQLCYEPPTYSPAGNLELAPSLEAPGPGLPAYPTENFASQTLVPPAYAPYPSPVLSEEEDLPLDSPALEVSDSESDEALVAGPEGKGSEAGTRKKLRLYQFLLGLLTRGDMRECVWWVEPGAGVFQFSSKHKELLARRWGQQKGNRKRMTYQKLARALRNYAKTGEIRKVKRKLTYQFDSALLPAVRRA", "summary_of_the_method": "as §1"}, "ELK3": {"target": "T5, ELK3 (Homo sapiens, UniProt P41970 1-407)", "T5 sequence": "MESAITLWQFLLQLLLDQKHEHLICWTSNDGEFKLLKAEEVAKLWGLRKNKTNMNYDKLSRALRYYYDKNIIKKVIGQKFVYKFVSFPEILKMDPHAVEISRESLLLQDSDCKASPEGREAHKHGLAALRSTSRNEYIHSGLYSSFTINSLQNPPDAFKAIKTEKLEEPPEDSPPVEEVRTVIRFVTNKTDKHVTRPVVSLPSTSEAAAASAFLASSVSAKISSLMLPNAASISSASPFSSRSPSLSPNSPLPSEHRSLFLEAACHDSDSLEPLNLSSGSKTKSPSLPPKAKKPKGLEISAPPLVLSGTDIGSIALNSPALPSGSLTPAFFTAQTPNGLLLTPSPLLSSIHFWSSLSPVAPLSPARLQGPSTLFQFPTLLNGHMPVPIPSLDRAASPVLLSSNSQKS", "summary_of_the_method": "as §1"}, "SPIC": {"target": "T6, SPIC (Homo sapiens, UniProt Q8N5J4 1-248)", "T6 sequence": "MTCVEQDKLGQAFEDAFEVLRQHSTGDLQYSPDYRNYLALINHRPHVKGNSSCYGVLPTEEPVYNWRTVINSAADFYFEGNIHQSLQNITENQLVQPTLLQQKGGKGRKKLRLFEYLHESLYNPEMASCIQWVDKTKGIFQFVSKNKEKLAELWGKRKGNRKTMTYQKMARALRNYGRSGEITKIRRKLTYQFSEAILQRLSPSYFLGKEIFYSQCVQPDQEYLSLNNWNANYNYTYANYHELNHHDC", "summary_of_the_method": "as §1"}, "ELF4": {"target": "ELF4 (Homo sapiens, UniProt Q99607 1-663)", "sequence (Q99607 whole entry)": "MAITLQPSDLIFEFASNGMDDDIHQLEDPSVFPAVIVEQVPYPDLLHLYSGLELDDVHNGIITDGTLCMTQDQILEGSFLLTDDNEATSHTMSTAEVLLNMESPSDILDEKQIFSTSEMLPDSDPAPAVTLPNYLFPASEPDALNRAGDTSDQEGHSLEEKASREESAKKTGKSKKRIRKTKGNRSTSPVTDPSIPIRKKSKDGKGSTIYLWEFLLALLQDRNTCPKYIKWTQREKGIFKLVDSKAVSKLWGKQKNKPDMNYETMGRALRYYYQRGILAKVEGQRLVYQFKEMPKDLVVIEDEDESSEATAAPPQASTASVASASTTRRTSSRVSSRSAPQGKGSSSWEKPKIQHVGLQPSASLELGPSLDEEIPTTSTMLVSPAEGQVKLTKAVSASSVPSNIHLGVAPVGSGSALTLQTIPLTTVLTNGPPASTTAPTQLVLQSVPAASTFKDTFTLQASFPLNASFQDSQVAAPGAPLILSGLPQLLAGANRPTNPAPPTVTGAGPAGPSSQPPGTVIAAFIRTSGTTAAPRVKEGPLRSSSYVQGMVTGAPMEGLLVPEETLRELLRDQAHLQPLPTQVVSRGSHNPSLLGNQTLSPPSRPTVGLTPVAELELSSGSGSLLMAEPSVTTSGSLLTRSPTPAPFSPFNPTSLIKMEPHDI", "summary_of_the_method": "as §1"}}}
{"sequence": "GTTTGC", "values": [{"measurement": "binding signal", "setting": "FLI1", "result": "1.06 fold enrichment (6-mer frequency, TF over GST control)"}, {"measurement": "binding signal", "setting": "ELK1", "result": "1.11 fold enrichment (6-mer frequency, TF over GST control)"}, {"measurement": "binding signal", "setting": "GABPA", "result": "1.04 fold enrichment (6-mer frequency, TF over GST control)"}, {"measurement": "binding signal", "setting": "ELF1", "result": "1.02 fold enrichment (6-mer frequency, TF over GST control)"}, {"measurement": "binding signal", "setting": "EHF", "result": "1.11 fold enrichment (6-mer frequency, TF over GST control)"}, {"measurement": "binding signal", "setting": "SPI1", "result": "1.03 fold enrichment (6-mer frequency, TF over GST control)"}, {"measurement": "binding signal", "setting": "SPIB", "result": "1.07 fold enrichment (6-mer frequency, TF over GST control)"}, {"measurement": "binding signal", "setting": "ELK3", "result": "1.12 fold enrichment (6-mer frequency, TF over GST control)"}, {"measurement": "binding signal", "setting": "SPIC", "result": "1.2 fold enrichment (6-mer frequency, TF over GST control)"}, {"measurement": "binding signal", "setting": "ELF4", "result": "1.15 fold enrichment (6-mer frequency, TF over GST control)"}]}
